Assay in all cases: NCI-60 one-dose screen, 48 h (100 = growth as untreated, 0 = no growth, -100 = all killed)
Assay [1] has as its system HCT-15 colon. The conditions noted are these: 10 µM unless noted.
The test system of assay [2] is HT29 colon. The conditions noted are these: 10 µM unless noted.
For assay [3], the system named is SNB-75 CNS. The settings on record: 10 µM unless noted.
Assay [4] deals with SNB-19 CNS. The conditions noted are these: 10 µM unless noted.
In assay [5] the test system is U251 CNS. The conditions noted are these: 10 µM unless noted.
Assay [6] has as its system PC-3 prostate. The conditions noted are these: 10 µM unless noted.
Assay [7] deals with SK-MEL-5 melanoma. The conditions noted are these: 10 µM unless noted.
Assay [8] deals with UACC-62 melanoma. The conditions noted are these: 10 µM unless noted.
The subject of assay [9] is LOX IMVI melanoma. The settings on record: 10 µM unless noted.
Assay [10] has as its system SK-MEL-28 melanoma. The settings on record: 10 µM unless noted.
The test system of assay [11] is SK-MEL-2 melanoma. The settings on record: 10 µM unless noted.
Assay [12] concerns EKVX NSCLC. The settings on record: 10 µM.
In assay [13] the test system is SN12C renal. The conditions noted are these: 10 µM unless noted.
The test system of assay [14] is UO-31 renal. The conditions noted are these: 10 µM unless noted.
The test system of assay [15] is TK-10 renal. The settings on record: 10 µM unless noted.
Assay [16] deals with ACHN renal. The settings on record: 10 µM unless noted.
Assay [17] deals with A498 renal. The settings on record: 10 µM unless noted.
Assay [18] deals with MOLT-4 leukemia. The conditions noted are these: 10 µM unless noted.
For assay [19], the system named is CCRF-CEM leukemia. The settings on record: 10 µM.
For assay [20], the system named is CAKI-1 renal. The settings on record: 10 µM unless noted.

The panel holds about 83,000 compounds, 20% with a hit somewhere; the sample as a whole holds those more often.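 Single-dose data. Exposure time 48 hours. Values below 10 considered active.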 A number with no mark means an inactive call. Active and inactive are the calls of the source.

Consider `COc1ccccc1Nc1nnc(COc2ccc(CNC(=O)CCCC/C=C/C(C)C)cc2OC)o1`, for which the growth in [1] was 88.3%; in assay [2] it was 103%; in assay [3] it was 94.5%; in assay [4], 94.6%; in assay [5], 102%; in assay [6], 84.4%. Besides, the growth in assay [7] was 98%; in [8] it was 81.9%; in [9] it was 95.6%; in [10], 98.1%; in assay [11], 102%; in [12], 85%. The growth in assay [13] is 105%; in assay [14] it was 75.2%; in assay [15] it was 103%; in assay [16], 95.7%; in assay [17], 103%; in assay [18], 76.7%.
Turning to `CCCNC(=O)Oc1ccc(/C(=C(/C)Cc2ccc(OC)cc2)c2ccc(OCCN3CCCCC3)cc2)cc1`, the growth in [1] is 50.2%; in assay [2], 28.9%; in assay [3] it was 63.6%; in assay [4] it was 94.1%; in assay [5], 69.9%; in assay [6], 77%. For the same compound, the growth in [7] was 78.2%; in [8], 97.5%; in assay [9] it was 84.8%; in assay [10], 100%; in assay [11] it was 99.5%; in [12] it was 76.6%. The growth in assay [13] is 84.9%; in assay [14], 60.8%; in assay [15], 81.1%; in assay [16], 102%; in assay [19] it was 70.8%; in [18] it was 70.9%.
Turning to `COc1ccc(-c2nc(SCC(C)C)nc(Nc3ccc(C(=O)O)cc3)c2C#N)cc1`, the growth is 33% in assay [1]; 94.7% in assay [2]; 88.6% in [3]; 98.1% in [4]; 94.8% in assay [5]; 82.3% in assay [6]. Also, the growth was 63.3% in assay [7]; 99.3% in assay [8]; 88% in [9]; 25.5% in assay [10]; 57.9% in [11]; 90.7% in assay [12]. Moreover, the growth in assay [13] is 102%; in assay [14], 92.9%; in assay [15], 88.5%; in [16], 89.5%; in assay [19], 89.2%; in assay [18], 82.7%.
For the compound `Nc1ccc(N=Nc2ccccc2)c2cc(S(=O)(=O)O)ccc12`, the growth in assay [1] was 104%; in assay [2], 94.6%; in assay [3] it was 82.5%; in [4], 101%; in assay [5] it was 101%; in assay [6], 96%. Further, the growth in assay [7] is 107%; in [8], 103%; in assay [9], 97.7%; in assay [10] it was 118%; in [11], 91.1%; in assay [12], 105%. In addition, the growth in [13] was 108%; in assay [14], 86.7%; in [15], 92.9%; in assay [16], 104%; in assay [19] it was 99.9%; in assay [18], 106%.
As for `CCCCN(CCCC)CCCNc1c2c(nc3ccc(Cl)cc13)CCCC2`, the growth in assay [1] was 74.2%; in [2], 45.7%; in assay [3] it was 88.4%; in assay [4], 102%; in assay [5] it was 101%; in [6], 95.5%. The growth was 106% in [7]; 108% in assay [8]; 90.4% in [9]; 108% in assay [10]; 101% in [11]; 95.5% in [12]. Further, the growth was 93.2% in [13]; 72.7% in [14]; 86.3% in [15]; 102% in [16]; 98.1% in [19]; 94.9% in assay [18].
For `COc1ccc(/C=C/C(=O)/C=C/c2cc3ccccc3[nH]c2=O)cc1`, the growth in assay [1] was 75.3%; in assay [2], 3.66% (active); in assay [3], 61.6%; in assay [4], 79.6%; in assay [5], 13.7%; in [6], 52.4%. Besides, the growth is 86.7% in [7]; 53.5% in assay [8]; -21% (active) in assay [9]; 79.6% in assay [10]; 95.9% in assay [11]; 66.5% in assay [13]. The growth in assay [14] was 94.4%; in assay [15], 118%; in assay [16], 84.1%; in assay [20], 98.2%; in [17], 100%; in [19], 8.49% (active). Besides, in assay [18], the growth was 19.4%.
Turning to `Cc1ccc(S(=O)(=O)NC(CCC(=O)Nc2ccccc2)C(=O)Nc2ccccc2)cc1` (stereo not given), the growth was 0.514% (active) in assay [1]; -14.5% (active) in [2]; -24.9% (active) in [3]; -3.81% (active) in [4]; -43.8% (active) in [5]; -10.4% (active) in assay [6]. For the same compound, the growth is -65.5% (active) in assay [7]; -45.6% (active) in assay [8]; -21.6% (active) in assay [9]; -33.2% (active) in assay [10]; -39.6% (active) in assay [11]; 3.91% (active) in [13]. The growth is -16.3% (active) in [14]; -12.9% (active) in assay [15]; -50.7% (active) in assay [16]; 12% in [20]; -20.7% (active) in [17]; 5.4% (active) in assay [19]. Moreover, the growth in assay [18] is 8.8% (active).
Take `Cc1c(Cc2ccccc2)c(=O)oc2c(C)c(OCc3n[nH]c(=S)o3)ccc12`: the growth in assay [1] is 75.7%; in assay [2], 86.8%; in assay [3] it was 71.4%; in assay [4], 85.8%; in assay [5] it was 64.4%; in assay [6] it was 11.2%. In addition, the growth is 83.8% in [7]; 90.4% in assay [8]; 64.5% in assay [9]; 110% in assay [10]; 101% in [11]; 79% in assay [12]. The growth was 67.8% in [13]; 116% in assay [15]; 89.2% in assay [16]; 67.3% in assay [17]; 19.8% in assay [18].
